The entries come from a sample that favours hits as a whole.
HT1080-NT tox: kills 2HG-producing HT-1080-NT fibrosarcoma cells; Potency, µM (highest dose often 46.1 µM), without a hit: top-dose activity, negative = less viability, hits mostly cytotoxic; HT-1080-NT fibrosarcoma viability, CellTiter-Glo ATP luminescence, 48 h; 360,000 compounds, 1.6% hits;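 also: NT is the 2HG producing partner of a matched IDH1 knockdown line; potency is read from the fitted curve at half-maximal effect; 0% = DMSO-treated cells and -100% = media-only wells without cells; nearly all actives have a fitted effect of over 55% in size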
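Compounds were tested in concentration-response format on HT-1080-NT cells for 48 hours at 37 degrees C. Cell viability came from CellTiter-Glo luminescence; curves were classified by r2, response magnitude and activity.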
TDP1 cell CPT: DT40-hTDP1 cell growth loss with CPT. chicken DT40 Tdp1-/-;hTDP1 cells + 20 nM CPT, ATP luminescence, 48 h. Potency, µM (highest dose often 46.2 µM), for the others: at the highest dose activity change, negative = growth inhibition, actives largely listed as inhibitors. 420,000 compounds, 12% hits. AID 686979; also: potency is read from the fitted curve at half-maximal effect; nearly all actives have a fitted effect of over 55% in size
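Chicken DT40 Tdp1-/- cells stably complemented with human TDP1 were seeded at 400 cells/well in medium containing 20 nM camptothecin, exposed to pin-transferred compounds, and grown at 37 °C for at least 48 hr. Viability was read as ATP luminescence.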
TDP1 cell noCPT: qHTS for Inhibitors of human tyrosyl-DNA phosphodiesterase 1 (TDP1): qHTS in cells in absence of CPT | DT40 Tdp1-/- hTDP1 cells, no CPT, ATP luminescence, 48 h | Potency, µM (top dose mostly 46.2 µM), for the others: at the top dose activity change, negative = growth inhibition, usual class: inhibitors | 420,000 compounds, 15% hits | AID 686978, 2013; also: potency is read from the fitted curve at half-maximal effect; nearly all actives have a fitted effect of over 55% in size
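Cells were dispensed at 400 per well, compounds added by pin tool, plates incubated ≥48 hr at 37 °C, then CellTiter-Glo added for 30 min at room temperature before luminescence reading. Line: DT40 Tdp1-/- complemented with hTDP1; camptothecin omitted.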
12-LOX inh: ALOX12 (human) lipoxygenase inhibition. P18054. purified 12hLO, xylenol orange hydroperoxide absorbance. Potency, µM (titrated, usually from 108 µM), without a hit: at the top dose activity change, negative = inhibition, most hits filed as inhibitors. 580,000 compounds, 1.1% hits; also: potency is read from the fitted curve at half-maximal effect
Target sequence (P18054 whole entry, looked up): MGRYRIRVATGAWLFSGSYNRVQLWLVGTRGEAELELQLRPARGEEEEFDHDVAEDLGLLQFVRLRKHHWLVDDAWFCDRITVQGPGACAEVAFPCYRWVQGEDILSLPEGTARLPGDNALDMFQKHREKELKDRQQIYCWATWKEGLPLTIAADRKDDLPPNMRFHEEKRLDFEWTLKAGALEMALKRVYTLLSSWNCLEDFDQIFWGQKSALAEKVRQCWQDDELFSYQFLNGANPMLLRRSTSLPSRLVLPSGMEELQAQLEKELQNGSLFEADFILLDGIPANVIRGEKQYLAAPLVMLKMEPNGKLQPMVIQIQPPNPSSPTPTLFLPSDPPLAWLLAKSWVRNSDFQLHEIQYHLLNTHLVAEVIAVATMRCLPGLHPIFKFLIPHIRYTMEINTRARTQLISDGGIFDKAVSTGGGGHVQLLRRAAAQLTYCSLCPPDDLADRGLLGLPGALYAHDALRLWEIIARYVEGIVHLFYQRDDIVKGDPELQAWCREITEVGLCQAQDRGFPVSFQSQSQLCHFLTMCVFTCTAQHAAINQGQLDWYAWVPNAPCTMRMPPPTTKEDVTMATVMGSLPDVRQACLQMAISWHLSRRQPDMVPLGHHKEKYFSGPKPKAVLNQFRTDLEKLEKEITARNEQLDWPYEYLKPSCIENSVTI
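Purified human 12hLO (150 nM final) in 25 mM Hepes, 0.01% Triton X-100, pH 7.0 was preincubated 15 min at room temperature with compound. Then 40 uM arachidonic acid was added, 30 min. Hydroperoxide was read by Fe-XO absorbance ratio 573/405 nm.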
HT1080 IDH1KD tx: toxicity to HT-1080 IDH1 knockdown cells (counter line) | Potency, µM (doses to about 46.1 µM), for inactives: at the highest dose activity, negative = toxicity, actives largely listed as cytotoxic | HT-1080 IDH1 knockdown viability, ATP luminescence, 48 h | AID 686971 | 360,000 compounds, 2% hits;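 also: potency is read from the fitted curve at half-maximal effect; 0% = DMSO wells and -100% = cell-free medium wells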
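IDH1KD HT-1080 cells, 750/well, RPMI + 5% FBS; compound pinned after 2 h settling; 48 h, 37 °C; CellTiter-Glo luminescence; % activity normalised to DMSO and no-cell wells; curves fitted, classed by r2 and efficacy.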
IL-1B inflam inh: blocks inflammasome-driven IL-1 beta release. THP-1 LPS/ATP IL-1B secretion, AlphaLISA, 16 h; stronger effect = lower value. activity change, % at 57.5 µM. 360,000 compounds, 4.7% hits; in the data active = activity change below about -50%; inconclusive = mostly about -30% to -49%
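THP-1 cells pretreated 1 hr with compounds (up to 57.5 uM final), then stimulated with LPS (250 ng/mL final) plus ATP (1.25 mM final); secreted IL-1B measured by AlphaLISA after 16 hr, decreased signal indicating inhibition.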
Numbers without * were called inactive; [ ] = dose if it differs, or a comment. Unless noted, calls follow the shape of the dose curve; as a rule, active = well fitted curve in the direction sought with a large enough effect; inconclusive = small, poorly fitted or top-dose-only effect, or another doubt; inactive = no such curve, though single readings can be large; an effect the other way counts as inactive or inconclusive. Unless noted, % is scaled to controls: 0 for no effect and ±100 for the full control effect.

Results for CC(=O)NCCNc1ncnc2ccc(-c3c(C)noc3C)cc12 ?
TDP1 cell CPT: inconclusive; TDP1 cell noCPT: -29%; 12-LOX inh: inconclusive

How did CC(=O)Oc1ccc2c(=O)c(-c3ccc4c(c3)OCCCO4)c(C)oc2c1 do in these assays?
12-LOX inh: -8%

Results for O=[N+]([O-])c1ccccc1S(=O)(=O)NC1CCCC1 ?
HT1080-NT tox: 23%; TDP1 cell CPT: 0%; TDP1 cell noCPT: -3%; 12-LOX inh: -17%; HT1080 IDH1KD tx: 14%; IL-1B inflam inh: 17

What do the screens show for `COc1ccc(NS(=O)(=O)c2ccc(N3CCCC3)c(NC(=S)Nc3ccc(SC(F)F)cc3)c2)cc1`?
HT1080-NT tox: -1%; TDP1 cell CPT: 18µM*; TDP1 cell noCPT: 18µM*; 12-LOX inh: 25µM*; HT1080 IDH1KD tx: -26%; IL-1B inflam inh: -20

How did Cc1ccc(C(=O)c2ccccc2C(=O)OCC(=O)Nc2cccc([N+](=O)[O-])c2)cc1 do in these assays?
HT1080-NT tox: 1%; TDP1 cell CPT: 18µM*; TDP1 cell noCPT: inconclusive; 12-LOX inh: -26%; HT1080 IDH1KD tx: 0%; IL-1B inflam inh: -5

What do the screens show for `COC(=O)c1ccccc1NC(=O)CN(c1ccnn1C(C)C)S(=O)(=O)c1ccccc1`?
12-LOX inh: 24%

Results for COc1cccc(-c2nc(-c3ccc(NC(=O)Cc4ccccc4OC)cc3)no2)c1 ?
HT1080-NT tox: -4%; TDP1 cell CPT: inconclusive; TDP1 cell noCPT: inconclusive; HT1080 IDH1KD tx: -4%; IL-1B inflam inh: -19

Results for COc1ccc2[nH]c3c(c2c1)CCNC31CCN(C(=O)c2ccsc2)CC1 ?
12-LOX inh: 15%

What do the screens show for `CCN(Cc1ccncc1)C(=O)c1cc(COc2ccc(F)cc2F)on1`?
HT1080-NT tox: -3%; TDP1 cell CPT: inconclusive; TDP1 cell noCPT: -49%; 12-LOX inh: -2%; HT1080 IDH1KD tx: -12%; IL-1B inflam inh: inconclusive

What do the screens show for `CC(C)n1c(N2CCN(C(=O)c3cccs3)CC2)nc2ccccc21`?
HT1080-NT tox: -3%; TDP1 cell CPT: inconclusive; TDP1 cell noCPT: 23µM*; 12-LOX inh: -16%; HT1080 IDH1KD tx: -3%; IL-1B inflam inh: -9

What do the screens show for `COc1ccc(N=c2oc3cc(O)ccc3cc2C(=O)Nc2ccccn2)cc1OC`?
HT1080-NT tox: 19%; TDP1 cell CPT: 1.5µM*; TDP1 cell noCPT: 2.1µM*; 12-LOX inh: -16%; HT1080 IDH1KD tx: 11%; IL-1B inflam inh: -28

Results for O=C(COc1ccccc1F)Nc1ccc(S(=O)(=O)NCc2ccco2)cc1 ?
HT1080-NT tox: 0%; TDP1 cell CPT: inconclusive; TDP1 cell noCPT: 18µM*; 12-LOX inh: 22%; HT1080 IDH1KD tx: -17%; IL-1B inflam inh: -2

How did CCCc1cc(=O)n2[nH]cc(-c3ccc(Cl)cc3)c2n1 do in these assays?
HT1080-NT tox: inconclusive; TDP1 cell CPT: 5.8µM*; TDP1 cell noCPT: 5.8µM*; 12-LOX inh: 0%; HT1080 IDH1KD tx: inconclusive; IL-1B inflam inh: 53

How did Cn1c(SCC(=O)NCC2CCCO2)ncc(C(=O)Nc2ccccc2)c1=O (stereo not given) do in these assays?
HT1080-NT tox: -18%; TDP1 cell CPT: 26µM*; TDP1 cell noCPT: 23µM*; 12-LOX inh: 2%; HT1080 IDH1KD tx: -8%; IL-1B inflam inh: -74*

What do the screens show for `CCOC(=O)C1=CC[C@@H](c2cccc(Br)c2)N(S(=O)(=O)c2ccc(F)cc2)[C@H]1c1cccc(Cl)c1`?
HT1080-NT tox: 0%; TDP1 cell CPT: 21µM*; TDP1 cell noCPT: 10µM*; 12-LOX inh: 8%; HT1080 IDH1KD tx: -6%; IL-1B inflam inh: 11

What do the screens show for `CCCCNc1c(-c2ccc(-c3cccc(Cl)c3)cc2)nc2ccccn12`?
HT1080-NT tox: inconclusive; TDP1 cell CPT: inconclusive; TDP1 cell noCPT: inconclusive; 12-LOX inh: inconclusive; HT1080 IDH1KD tx: inconclusive; IL-1B inflam inh: -26

How did CCOc1ccc(NCc2cccn2-c2nnc(N3CCC(C(=O)NC(C)C)CC3)s2)cc1 do in these assays?
12-LOX inh: 7%

How did CCOc1ccccc1NC(=O)Cn1c(=O)c(-c2noc(C)n2)c2n(c1=O)CCCC2 do in these assays?
12-LOX inh: 40%

How did CC1(C)CC(=O)C2=C(C1)Nc1ccccc1NC2 do in these assays?
HT1080-NT tox: 1%; TDP1 cell CPT: 0%; TDP1 cell noCPT: -36%; 12-LOX inh: 12%; HT1080 IDH1KD tx: -5%; IL-1B inflam inh: 4

What do the screens show for `CC(=O)[C@H]1CC[C@H]2[C@@H]3CCC4=CC(=O)CC[C@]4(C)[C@H]3[C@H](O)C[C@]12C`?
HT1080-NT tox: 33%; TDP1 cell CPT: inconclusive; TDP1 cell noCPT: 16µM*; 12-LOX inh: -6%; HT1080 IDH1KD tx: 9%; IL-1B inflam inh: -7

What do the screens show for `Cc1ccccc1NC(=O)Nc1ccc2c(c1)N(C(=O)c1ccccc1)CC2`?
12-LOX inh: -5%

Results for CC(C)CNS(=O)(=O)c1ccc(N2CCCCS2(=O)=O)cc1 ?
TDP1 cell CPT: inconclusive; TDP1 cell noCPT: inconclusive; 12-LOX inh: -21%

What do the screens show for `Cc1cccc(C)c1NC(=O)c1sc(-n2nc(C)c(Cc3ccc4c(c3)OCO4)c2C)nc1C`?
TDP1 cell CPT: -11%; TDP1 cell noCPT: -21%; 12-LOX inh: -21%

What do the screens show for `COc1ccc(NC(=O)C(=O)NCc2ccc(C)cc2)c(OC)c1`?
12-LOX inh: 9%

How did O=S(=O)(Nc1nc2ccccc2nc1NCCc1ccccc1)c1ccc(F)cc1 do in these assays?
12-LOX inh: 14%

Results for CCn1c2ccccc2c2cnc(N=CN(C)C)c(C#N)c21 ?
HT1080-NT tox: -4%; TDP1 cell CPT: inconclusive; TDP1 cell noCPT: 15µM*; 12-LOX inh: -9%; HT1080 IDH1KD tx: -1%; IL-1B inflam inh: -9

How did COc1ccc(N(C(=O)c2ccncc2)S(=O)(=O)c2ccc3c4c(cccc24)C(=O)N3C)cc1 do in these assays?
HT1080-NT tox: -16%; TDP1 cell CPT: 18µM*; TDP1 cell noCPT: inconclusive; 12-LOX inh: 17%; HT1080 IDH1KD tx: -11%; IL-1B inflam inh: -14

What do the screens show for `COc1ccc(CCNC(=O)C(=O)c2cn(CC(=O)N3CCCC3)c3ccccc23)cc1`?
HT1080-NT tox: -4%; TDP1 cell CPT: -13%; TDP1 cell noCPT: 21µM*; 12-LOX inh: 9%; HT1080 IDH1KD tx: 1%; IL-1B inflam inh: -9

Results for C=C[C@H]1C(C(=O)OCC)=CC[C@@H](c2ccccc2)N1S(=O)(=O)c1ccc(C)cc1 ?
HT1080-NT tox: -15%; TDP1 cell CPT: 23µM*; TDP1 cell noCPT: 21µM*; 12-LOX inh: 11%; HT1080 IDH1KD tx: -17%; IL-1B inflam inh: 13
